# In PubChem BioAssay AID2763 (National Center for Advancing Translational Sciences (NCATS), 2010):
# Results filed as inconclusive are left out. Active and inactive are the calls of the source. Calls follow the shape of the dose curve; as a rule, active = well fitted inhibition curve with a large enough effect; inconclusive = small, poorly fitted or top-dose-only effect, or effect the other way; inactive = no such curve, though single readings can be large or run the other way.
# Assay: Concentration response confirmation VP16 counterscreen for inhibitors of ROR gamma transcriptional activity; also: nearly all actives have a fitted effect of over 70% in size
# Details: Drosophila S2 Gal4-VP16 UAS-luciferase, luminescence, 20 h; series mostly up to 46.1 µM; activity change, negative = inhibition: at the top concentration
# Text: NIH Molecular Libraries Probe Production Network [MLPCN] NIH Chemical Genomics Center [NCGC] MLPCN Grant: R03 DA026211-01 Assay Provider: Dan Littman, New York University Assay Overview: The retinoic acid-related orphan receptor (ROR) gamma is a transcription factor that has a central role in the differentiation of Th17 cells, a subset of T helper cells that secrete the inflammatory cytokines IL-17, IL-17F, and IL-22. Th17 cells have been implicated in graft versus host disease, autoimmune disease and asthma. ROR gamma is induced in naive T helper cells in the presence of TGF-beta combined with IL-6, IL-21, or IL-23, and thereafter directs the expression of the Th17 lineage cytokines. To identify nonspecific inhibitors, a Drosophila Schneider cell line was stably transfected with two vectors: a gene expressing a fusion of the Gal4 DNA binding domain and the transactivation domain of the viral transcription factor VP16, under the control of the metallothionine promoter and a Photinus luciferase reporter regulated by the Gal4 binding site enhancer, UAS. […] Small molecule inhibitors that inhibit components common to the RORgt and VP16 assays, such as the Gal4 DNA binding domain or the UAS luciferase reporter, will be active in both assays and thus scored as nonspecific.
# Assay Protocol Summary: For screening, 600 cells in 4 uL/well were dispensed into white solid 1536-well plates (Grenier) using a solenoid-based dispenser. Following transfer of 23 nL compound or DMSO vehicle by a pin tool, the plates were incubated 1 hr at ambient temperature, and 1 uL/well copper sulfate (700 uM final concentration) was added. The plates were centrifuged 15 s at 1000 RPM and incubated 20 hr at ambient temperature. After addition of 1.5 uL Photinus luciferase detection reagent, the plates were incubated 10 min at ambient temperature and then read by an ViewLux (Perkin Elmer) to detect luminescence.
# % is scaled to controls: 0 for no effect and ±100 for the full control effect; potency is read from the fitted curve at half-maximal effect.
SMILES,"activity change, negative = inhibition",Potency
O=C(CCCOc1ccccc1)Nc1nc2ccccc2[nH]1,7.33% (inactive),
COc1cccc(-c2cc(C(=O)N3CCc4ccccc4C3)[nH]n2)c1,-10.7% (inactive),
Cc1cc(NC(=O)CN2CCOCC2)n(-c2nc3ccccc3s2)n1,,12.5 µM (active)
Cn1c(=O)c2c(nc(NCc3ccco3)n2Cc2ccccc2Cl)n(C)c1=O,,3.97 µM (active)
c1ccc(-c2ncc3c(ccc4ccccc43)n2)cc1,,8.88 µM (active)
CCOC(=O)[C@@H]1[C@H]2COc3cc(OC)ccc3[C@@H]2N2C(=O)N(c3ccc(C)cc3)C(=O)[C@@]12C,7.17% (inactive),
CCOc1cccc(-c2cc(-c3n[nH]c(=S)n3CC)c3ccccc3n2)c1,-3.87% (inactive),
COC(=O)Cn1c(CN2CCc3ccccc3C2)nc2c1c(=O)n(C)c(=O)n2C,,6.28 µM (active)
CC(=O)c1cccc(N(CC(=O)Nc2ccccc2C(=O)N2CCCC2)S(C)(=O)=O)c1,3.74% (inactive),
O=C(COc1ccccc1Cl)NCCCN1CCOCC1,-6.78% (inactive),
COc1ccc2oc(=O)c(C(=O)Nc3ccccc3C)cc2c1,,7.91 µM (active)
CCOC(=O)c1sc(NC(=O)c2sc(C)nc2C)nc1C,-0.602% (inactive),
Cc1ccc2nc(-c3ccc(NC(=O)COC(=O)c4ccc(=O)[nH]c4)cc3)sc2c1,,12.5 µM (active)
O=C(NC(=S)Nc1nc(-c2ccccc2)cs1)c1cccnc1,16.5% (inactive),
C=CCNc1nc(Nc2ccc([N+](=O)[O-])cc2)nc(N2CCCC2)n1,,19.9 µM (active)
Cc1nnc(SCC(=O)Nc2ccc(S(=O)(=O)Nc3ccc(Cl)nn3)cc2)s1,-1.14% (inactive),
COC(=O)Cn1c(CN2CCN(c3ccc(F)cc3)CC2)nc2c1c(=O)n(C)c(=O)n2C,,3.15 µM (active)
CCOC(=O)c1ccc2nc(Nc3nc4ccc(F)cc4s3)sc2c1,,25 µM (active)
COc1ccc2nc(NC(=O)c3sc4nc(C)cc(C)c4c3N)sc2c1,,0.0791 µM (active)
CCOC(=O)c1nnsc1Nc1ccc(C)c(C)c1,22.9% (inactive),

SMILES,"activity change, negative = inhibition",Potency
Cc1ccc2nc(-c3ccc(NC(=O)COC(=O)c4ccc([N+](=O)[O-])o4)cc3)sc2c1,,3.53 µM (active)
CCNC(=O)CCc1nc(-c2ccc(C(C)(C)C)cc2)no1,,4.45 µM (active)
O=C(CSc1nc2ccc(NC(=O)CSc3nnnn3Cc3ccccc3)cc2s1)Nc1ccccc1,6.86% (inactive),
Cc1cc(Br)c2nc3c(c(C(=O)O)c2c1)CCCCC3,-16.4% (inactive),
CC(C)(C)NC(=O)CSc1nc2ccc(NC(=O)CSc3nnnn3Cc3ccccc3)cc2s1,,12.5 µM (active)
COC(=O)c1ccc(Oc2cc(C)nc(-n3nc(C)cc3C)n2)cc1,,7.91 µM (active)
COc1cc(C(=O)NC2CC(C)(C)Cc3c2cnn3-c2ccccc2)cc(OC)c1OC (stereo not given),-6.83% (inactive),
CN1CCN(C(=O)CCN2C(=O)/C(=C\c3ccccc3F)SC2=S)CC1,0.859% (inactive),
COc1cccc(/C=C2\SC(=S)N(CCCC(=O)N3CCCC3)C2=O)c1,11.6% (inactive),
COc1cccc(Cn2c(NCc3ccco3)nc3c2c(=O)n(C)c(=O)n3C)c1,,2.81 µM (active)
Cc1cc(C)c(S(=O)(=O)NCCn2ccc3ccccc32)c(C)c1,-83.6% (inactive),
COc1ccc(C(CNC(=S)NCc2ccccc2)N2CCCC2)cc1 (stereo not given),10.3% (inactive),
COCCC1CCCCN1C(=O)c1cc(COc2ccc(-n3cncn3)cc2)on1 (stereo not given),,19.9 µM (active)
COc1ccc(CNC(=O)COC(=O)C2CC3C=CC2C3)cc1 (stereo not given),0.307% (inactive),
COCC1CCCCN1C(=O)c1cc(COc2ccc3ncccc3c2)on1 (stereo not given),,7.05 µM (active)
CCN(CC)c1ccc(/C=N/n2c(-c3ccccc3Br)n[nH]c2=S)cc1,12.6% (inactive),
CCOC(=O)[C@@H]1[C@H]2COc3ccccc3[C@@H]2N2C(=O)N(c3ccc(OC)cc3)C(=O)[C@@]12C,4.72% (inactive),
CCN(CC)C1CC(=O)N(c2cccc(C)c2)C1=O (stereo not given),,25 µM (active)
O=[N+]([O-])c1cc2c(cc1/C=N/Nc1nc(Nc3ccccc3)nc(N3CCCCC3)n1)OCO2,11.4% (inactive),
Cc1ccc(C)c(-n2[nH]c3c4c(ccc3c2=O)C(=O)c2ccccc2C4=O)c1,-24.7% (inactive),
